This is an account of results in PubChem BioAssay (NCATS).

Assay [1] is described as follows: Viability qHTS for spleen associated tyrosine kinase inhibitor (SYKi) drug resistant MV4-11 cells (AID 1963824). Further: nearly all actives have a fitted effect of over 35% in size. The essentials: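 SYK inhibitor-resistant MV4-11 AML cells, 500 per well, added to predispensed compounds and incubated 72 hr at 37 C, 5% CO2. Viability measured by CellTiter-Glo luminescence after 10 min at room temperature.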
(In qHTS, concentration-response curves come from the screen itself.)

Assay [2] in a line: Cellular viability qHTS for adrenocortical cancer (ACC) cell line SW-13 (AID 1963989). Further: nearly all actives have a fitted effect of over 65% in size.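 On activity (max response): cells grown in serum-free medium with ITS supplement; on the % scale 0 is the no-effect control and ±100 the full control effect.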 The conditions noted are these: SW-13 ACC cells viability, CellTiter-Glo, 48 h; activity (max response): hits give low values. The essentials:
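IC50 and maximal-response values come from four-parameter logistic fits of titration data. SW-13 cells in serum-free medium received compounds (up to 46 uM final) for 48 h before CellTiter-Glo luminescence.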

Assay [3] in a line: Cellular viability qHTS for adrenocortical cancer (ACC) cell line NCI-H295R (AID 1963990). Further: nearly all actives have a fitted effect of over 60% in size. The gist of the method:
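Adrenocortical carcinoma cells, suspended at 300 000 cells/mL in serum-free DMEM plus ITS, rested overnight before pin transfer of compound. After two days' incubation, ATP-dependent luminescence was recorded and curve-fitted.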

Each structure is given as a SMILES string. “And” between values parts separate entries of the source, which are not always exact repeats. Equal entries are not always repeated. Results filed as inconclusive are left out. A number with no mark means an inactive call. The source made the active and inactive calls. The call rests on the fitted dose curve; in most records, active means well fitted curve in the direction sought with a large enough effect; inconclusive means small, poorly fitted or top-dose-only effect, or another doubt; inactive means no such curve, though single readings can be large; an effect the other way counts as inactive or inconclusive.
Potency means the concentration at half of the fitted maximal effect.

Turning to `Cc1[nH]cnc1-c1ccc(Cl)cc1`, the Potency entry in assay [1] and in assay [3] was “inactive” in each case. The activity (max response) in assay [2] is 8.54%.

As to `OC[C@H]1O[C@@H](n2cnc3c(=S)nc[nH]c32)[C@H](O)[C@@H]1O`, the Potency is 1.19 µM (active) in assay [1], 9.2 µM (active) in assay [2] and 2.31 µM (active) in assay [3].

As to `c1cnc(N2CCN(Cc3ccc4c(c3)OCO4)CC2)nc1`, the Potency result in assay [1] and in assay [3] was “inactive” each time. The activity (max response) in assay [2] was 6.56%.

On to `Cc1cc2nc3ccc(=[N+](C)C)cc-3sc2cc1N`, for which the Potency is 1.68 µM (active) in assay [1], 4.61 µM (active) in assay [2] and 5.8 µM (active) in assay [3].

As to `CC(=O)OC(C)OC(=O)C(C)c1ccc(-c2ccccc2)c(F)c1` (stereo unspecified), the Potency result in assay [1] and in assay [3] was “inactive” throughout. Moreover, the activity (max response) in assay [2] is 9.22%.

Take `Cc1ccc(Sc2ccccc2N2CCNCC2)c(C)c1`: the Potency was 4.68 µM (active) in assay [1], 25.1 µM (active) in assay [2] and 3.55 µM (active) in assay [3].

Take `CCc1c(C(=O)NNC(=O)[C@@H](O)c2cc(F)cc(F)c2)ccc(O)c1C`: the Potency in assay [1] was 9.2 µM (active). For the same compound, the activity (max response) in assay [2] was -4.91%. Besides, the Potency result in assay [3] was “inactive”.

For the compound `COc1cc(NS(C)(=O)=O)ccc1Nc1c2ccccc2nc2ccccc12`, the Potency in assay [1] is 0.468 µM (active); in assay [2] it was 5.62 µM (active); in assay [3], 8.91 µM (active).

On to `COc1cc(/C=C/C(=O)O[C@H]2CC[C@]34C[C@]35CC[C@]3(C)[C@@H]([C@H](C)CCC=C(C)C)CC[C@@]3(C)[C@@H]5CC[C@H]4C2(C)C)ccc1O`, for which the Potency is 16.4 µM (active) in assay [1], 14.6 µM (active) in assay [2] and 18.4 µM (active) in assay [3].

Consider `CC(C)(O)C1CCC(Nc2ccc3ncc(-c4cccc(C(F)(F)F)c4)n3n2)CC1` (stereo unspecified), for which the Potency is 1.32 µM (active) in assay [1] and 4.47 µM (active) in assay [3]. The activity (max response) in assay [2] is -17.2%.

For `C/C=C(/C(=C/C)c1ccc(O)cc1)c1ccc(O)cc1`, the Potency in assay [1] was 14.8 µM (active); in assay [2] it was 14.1 µM (active); in assay [3] it was 23.1 µM (active) and 6.31 µM (active).

`COc1ccc2nc(SCc3ncc(C)c(OC)c3C)[nH]c2c1`: the Potency entry in assay [1] and in assay [3] was “inactive” throughout. Further, in assay [2], the activity (max response) is 3.67%.

`CS(=O)(=O)N1CCC(NC(=O)c2[nH]ncc2NC(=O)c2c(Cl)cccc2Cl)CC1`: the results for the Potency in assay [1], in assay [2] and in assay [3] were 0.291 µM (active), 3.98 µM (active) and 11.2 µM (active), respectively.

Take `O=C(O)C(Cc1cc(I)c(O)c(I)c1)c1ccccc1` (stereo unspecified): the Potency entry in assay [1] and in assay [3] was “inactive” each time.

Turning to `CC(=O)CC/C=C(\C)CC/C=C(\C)CC/C=C(\C)CCC=C(C)C`, the Potency entry in assay [1] and in assay [3] was “inactive” each time. For the same compound, the activity (max response) in assay [2] was 9.79%.

On to `CN1CCCN=C1COC(=O)C(O)(c1ccccc1)C1CCCCC1` (stereo unspecified), for which the Potency result in assay [1] and in assay [3] was “inactive” each time. The activity (max response) in assay [2] was 6.26%.

Turning to `N#Cc1c(N)nc(N)nc1N[C@H](c1nc2c(F)ccc(Cl)c2c(=O)n1-c1cccnc1)C1CC1`, the values for the Potency in assay [1] and in assay [3] were 10.5 µM (active) and 22.4 µM (active), respectively. Also, the activity (max response) in assay [2] was -22.7%.

On to `COc1ccc([C@@H]2CC(=O)c3c(O)cc(O[C@@H]4O[C@H](CO[C@@H]5O[C@@H](C)[C@H](O)[C@@H](O)[C@H]5O)[C@@H](O)[C@H](O)[C@H]4O)cc3O2)cc1O`, for which, in assay [1], the Potency was 8.33 µM (active). The activity (max response) in assay [2] is 3.7%. Moreover, the Potency entry in assay [3] was “inactive”.

Regarding `Clc1ccccc1CN1CCc2sccc2C1`, in assay [1], the Potency is 18.8 µM (active). Further, in assay [2], the activity (max response) is 1.55%. Besides, in assay [3], the Potency result was “inactive”.

For the compound `Nc1ncccc1-c1nc2ccc(-c3ccccc3)nc2n1-c1ccc(C2(N)CCC2)cc1`, the results for the Potency in assay [1], in assay [2] and in assay [3] were 5.25 µM (active), 25.1 µM (active) and 3.98 µM (active), respectively.

As to `COc1cccc2c1C(=O)c1c(O)c3c(c(O)c1C2=O)C[C@@](O)(C(C)=O)C[C@@H]3O[C@H]1C[C@H](N)[C@H](O)[C@H](C)O1`, the Potency was 42.2 nM (active) and 18.6 nM (active) in assay [1]; 51.7 nM (active) and 501 nM (active) in assay [2]; 461 nM (active) and 2.24 µM (active) in assay [3].

In the case of `C[C@H]1CNCCCN1S(=O)(=O)c1cccc2cncc(F)c12`, the Potency entry in assay [1] and in assay [3] was “inactive” each time. The activity (max response) in assay [2] is -17.2%.

Consider `CN(C)[C@@H]1C(=O)C(C(N)=O)=C(O)[C@@]2(O)C(=O)C3=C(O)c4c(O)ccc(Cl)c4[C@@H](O)[C@H]3C[C@@H]12`, for which the Potency in assay [1] is 8.41 µM (active). The activity (max response) in assay [2] was -3.2%. In addition, the Potency entry in assay [3] was “inactive”.

In the case of `CC1c2cccc(O)c2C(O)=C2C(=O)C3(O)C(O)=C(C(N)=O)C(=O)C(N(C)C)C3C(O)C21` (stereo unspecified), the Potency in assay [1] was 11.8 µM (active). The activity (max response) in assay [2] is 8.67%. The Potency entry in assay [3] was “inactive”.

As to `CCOC(=O)NNc1nncc2ccccc12`, the Potency result in assay [1] and in assay [3] was “inactive” each time. Also, the activity (max response) in assay [2] is 4.25%.

Regarding `C/C=C1\NC(=O)[C@H]2CSSCC/C=C\[C@H](CC(=O)N[C@H](C(C)C)C(=O)N2)OC(=O)[C@H](C(C)C)NC1=O`, the values for the Potency in assay [1], in assay [2] and in assay [3] were 0.0074 µM (active), 0.0126 µM (active) and 0.0631 µM (active), respectively.

With `Nc1cccc2c1CN([C@H]1CCC(=O)NC1=O)C2=O`, the Potency entry in assay [1] and in assay [3] was “inactive” in each case. For the same compound, the activity (max response) in assay [2] is -17.5%.

For `CC1(C)CC[C@]2(C(=O)O)CC[C@]3(C)C(=CC[C@@H]4[C@@]5(C)C[C@@H](O)[C@H](O)C(C)(C)[C@@H]5CC[C@]43C)[C@@H]2C1`, the Potency in assay [1] was 18.6 µM (active). For the same compound, the activity (max response) in assay [2] was -1.16%. Also, the Potency result in assay [3] was “inactive”.

With `COc1ccc(CNC(=O)Nc2ncc([N+](=O)[O-])s2)cc1`, the Potency in assay [1] was 13 µM (active); in assay [2] it was 25.1 µM (active); in assay [3], 28.2 µM (active).
